Assay outcomes: PubChem, National Center for Advancing Translational Sciences (NCATS)
A selection: hits, their analogues and other compounds. The true share with any hit is near 2.1%.
aSyn yeast inh: rescues yeast growth from alpha-synuclein toxicity | Yeast expressing alpha-synuclein, growth rescue, BacTiter-Glo, 24 h | Potency, µM (highest dose often 46.1 µM), for inactives: top-dose growth rescue (activation), usual class: activators | hit rate 0.14% among 370,000; note: % of control where 0% means no effect; nearly all actives have a fitted effect of over 65% in size
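Readout is rescue of growth in alpha-synuclein-expressing yeast, so inhibitors of toxicity appear as activators. Growth after 24 hr at 30 deg C in galactose medium is quantified by luminescence.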
FUS yeast rescue: FUS proteinopathy suppression in yeast; S. cerevisiae FUS-expressing, growth rescue, OD600, 24 h; Potency, µM (highest dose often 76.6 µM), hits mostly activators; hit rate 0.24% among 390,000; AID 1347120;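 note: plate controls were DMSO vehicle for no effect and reference control for full effect; nearly all actives have a fitted effect of over 55% in size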
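Steps: raffinose overnight preculture; dilution to OD 0.005 in 2% galactose minimal medium; compound addition (concentration series); 24hr at 30C, 99% humidity; absorbance read at 600 nm.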
TDP-43 yeast inh: TDP-43 toxicity inhibition in yeast | hit rate 1.8% among 410,000 | TDP-43 expressing yeast growth rescue, BacTiter-Glo, 24 h | Potency, µM (top dose mostly 46.1 µM), inactives show at the top dose growth rescue (activation), usual class: activators; note: % of control where 0% means no effect; nearly all actives have a fitted effect of over 50% in size
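Readout is BacTiter-Glo luminescence of cell growth, so inhibitors register as activators. TDP-43-expressing yeast at OD600=0.02 in galactose medium, after raffinose pregrowth to mid-log, were incubated with compound for 24 hr at 30 deg C.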
Abeta yeast res: restores growth of yeast expressing A-beta42 peptide | yeast expressing A-beta42, growth rescue, OD600, 48 h; response scale: 0% DMSO, 100% iron-clioquinol control | Potency, µM (doses to about 46.1 µM), actives largely listed as activators | hit rate 0.063% among 410,000 | AID 1347071; note: nearly all actives have a fitted effect of over 55% in size
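Yeast A-beta toxicity model in growth medium with pinned compounds, 48 h at 30 C; growth read as absorbance at 600 nm. Normalized to FeCl3/clioquinol equimolar mix (positive) and DMSO (negative).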
The depositor's hits bear a star; i = inactive; u = inconclusive; x = not tested or not shown; [ ] = dose if it differs, or a comment. Calls come from the whole dose curve; as a rule, active = well fitted curve in the direction sought with a large enough effect; inconclusive = small, poorly fitted or top-dose-only effect, or another doubt; inactive = no such curve, though single readings can be large; an effect the other way counts as inactive or inconclusive. Potency is the fitted concentration of half-maximal effect.

SMILES	aSyn yeast inh	FUS yeast rescue	TDP-43 yeast inh	Abeta yeast res
CC1CCc2c(C(=O)Nc3ccc(N4CCOCC4)cc3)csc2C1 (stereo not drawn)	6%	i	7.1µM*	i
COCCn1c(CCC(=O)O)ccc1-c1cccs1	11%	i	-18%	i
O=S(=O)(Nc1cccnc1)c1cccc2ccccc12	3%	x	x	x
CCCCn1c(CCC(=O)O)ccc1-c1cccs1	16%	i	18µM*	i
CC(C)CCNC(=O)C1CCN(C(=O)c2cc3sccc3n2Cc2ccc(Cl)cc2)CC1	x	i	-1%	i
Clc1ccccc1C1=CC(c2ccco2)n2ncnc2N1 (stereo not drawn)	-3%	i	14µM*	i
COc1ccccc1CC(=O)O/N=C(\N)c1ccccn1	10%	i	u	i
NC(Cc1ccc(C(F)(F)F)cc1)c1csc(NC(=O)NCCc2ccccc2)n1 (stereo not drawn)	-37%	22µM*	0%	i
CCc1ccc(S(=O)(=O)NCc2cccn2Cc2cccc(C)c2)cc1	x	i	-1%	i
CCOC(=O)Cc1csc(NC(=O)COc2ccccc2)n1	-15%	i	-12%	i
COc1ccc(N(CC(=O)NCc2ccccc2)C(=O)Cn2nnc(-c3ccccc3F)n2)cc1OC	-4%	i	-16%	i
COc1ccc(-c2csc3ncnc(N4CCN(c5ccccc5O)CC4)c23)cc1	u	i	18µM*	i
Cc1cccc(N2CCN(c3nc4ccc(C)cc4n4cnnc34)CC2C)c1 (stereo not drawn)	x	i	35µM*	i
CCOC(=O)c1c(N2C(=O)CC(Sc3ccccc3C(=O)O)C2=O)sc(C)c1C (stereo not drawn)	9%	i	14µM*	u
Cc1ccc(NC(=O)c2cc(C)n(-c3ccccc3)c2C)cc1	-15%	i	25µM*	i
Cc1ccc(CCNS(=O)(=O)c2cc(-c3cc(C)no3)ccc2C)cc1	x	i	22µM*	i
O=C(C1CCN(S(=O)(=O)c2ccccc2)CC1)N1CCC1	-1%	i	11%	i
CC(C)(C)NC(=O)C(=O)NNC(=O)COc1ccc(Br)cc1	4%	x	-2%	i
N/C(=N\OC(=O)c1ccc2ccccc2c1)c1cccc([N+](=O)[O-])c1	-34%	i	22µM*	i
C=C1C2(C(=O)Nc3nccs3)CCC(C2)C1(C)C (stereo not drawn)	0%	i	13µM*	u
CCN1CCN(Cc2ccc(NC(=O)c3cc(NC(=O)c4ccc5n[nH]nc5c4)cc(OC)c3)cc2C(F)(F)F)CC1	-6%	i	17%	i
COc1ccc(/C=C/C(=O)c2ccc[nH]2)c(OC)c1OC	0%	i	14µM*	i
O=C(N1CCC(n2nc(-c3ccccc3)oc2=O)CC1)C1(c2ccc(Cl)cc2)CC1	u	u	22µM*	x
CCC(C)n1c(=N)c(C(=O)NCc2ccccc2)cc2c(=O)n3cc(C)ccc3nc21 (stereo not drawn)	x	i	1%	i
Cc1noc(C)c1NC(=O)Nc1cccc2c1O[C@H](CN(C)C(=O)NC1CCCCC1)[C@@H](C)CN([C@H](C)CO)C2=O	-17%	i	19%	i
SMILES	aSyn yeast inh	FUS yeast rescue	TDP-43 yeast inh	Abeta yeast res
Cc1ccc(-c2nc(N)s[n+]2-c2ccccc2)cc1	10%	x	u	i
Cc1c(C(=O)NCCSCc2c(F)cccc2Cl)cnn1-c1ccc(Cl)cc1	-1%	i	20µM*	i
Cc1csc2ncc(C(=O)NCc3ccc4c(c3)OCO4)c(=O)n12	0%	i	10µM*	i
CN(C)c1ccc(CNC(=O)c2ccc(Cn3c(SCc4ccccc4)nc4cccnc43)cc2)cc1	x	i	u	i
CCOc1ccccc1-c1ccc(C(=O)NCc2ccccc2)o1	3%	i	16µM*	i
CC1(C)NC(=O)N(CCCCOc2ccc(Br)cc2Cl)C1=O	19%	i	13µM*	i
COc1ccc(CC(=O)NCCc2csc(-c3ccc(C(F)(F)F)cc3)n2)cc1	-4%	i	11%	i
Cc1ccc(Cn2ncc(Cl)c(Cl)c2=O)cc1	1%	x	u	i
O=C(Nc1nnc(-c2ccc(Cl)cc2)o1)c1nc2ccccc2s1	18µM*	i	u	i
